# Laboratory results taken from ChEMBL document CHEMBL4513139, “CO-ADD screening of University of Strathclyde (UK) compounds”.
# Entries with a potency or affinity are not part of this list.
# Legend:
# Klebsiella pneumoniae = conditions: Concentration 32 ug.mL-1; ASSAY_TEST Inhibition of Bacterial Growth; detection method Absorption (OD600); MEDIA CAMHB; plate type 384well; NBS; CORNING #3640; time 18 hr
# Candida albicans = conditions: 32 ug/mL
# Cryptococcus neoformans = conditions: Concentration 32 ug.mL-1; ASSAY_TEST Inhibition of Fungal Growth; detection method Resazurin; Absorption (OD600-OD570); plate type 384well; NBS; CORNING #3640
Compound,Inhibition (Klebsiella pneumoniae) [%],Inhibition (Candida albicans) [%],Inhibition (Cryptococcus neoformans) [%]
Cn1cc(NC(=O)c2cc(NC(=O)CCC(=O)O)cn2C)cc1C(=O)NCCN1CCOCC1.O=C(O)C(F)(F)F,14.45,1.67,-38.65
CC(C)CCc1sc(NC(=O)c2cc(NC(=O)c3ccc(/C=C/c4cc5ccccc5nc4On4nnc5ccccc54)cc3)cn2C)nc1C(=O)NCCN1CCOCC1.O=C(O)C(F)(F)F,-11.86,12.3,0.39
CC(=O)N(C(C)=O)c1cc(C(=O)Nc2cc(C(=O)NCCC(=N)N)n(C)c2)n(C)c1.O=C(O)C(F)(F)F,5.82,3.85,87.54
CN(C)CCCNC(=O)c1cc(NC(=O)c2cc(NC(=O)c3ccc(C(=O)O)cc3)cn2C)cn1C.O=C(O)C(F)(F)F,8.35,15.6,-106.52
Cc1ncc(CNc2ccc(C(C)(C)C)cc2)c(N)n1,2.67,-0.83,-46.61
CCOC(=O)c1cc(NC(=O)c2cc(NC(=O)c3sc(N)nc3C(F)(F)F)cn2C)cn1C,7.86,4.58,-88.19
COc1cccc(/C=C/c2ccc(C(=O)Nc3cc(C(=O)Nc4cc(C(=O)NCCN(C)C)n(C)c4)n(C)c3)cc2)c1.O=C(O)C(F)(F)F,26.76,28.1,101.07
CC(=O)Nc1cc(C(=O)Nc2cc(C(=O)Nc3cc(C(=O)NCCCN(C)C)n(C)c3)n(C)c2)n(C)c1.O=C(O)C(F)(F)F,11.92,0.65,-116.29
CC(C)n1cc(NC(=O)c2cc(NC(=O)c3cc(NC=O)cn3C(C)C)cn2C)cc1C(=O)NCCCN(C)C.O=C(O)C(F)(F)F,2.64,-1.38,-103.79
COc1cccc(C(=N)Nc2cc(C(=O)Nc3cc(C(=O)Nc4cn(CCCN(C)C)cn4)n(C)c3)n(C)c2)c1.O=C(O)C(F)(F)F.O=C(O)C(F)(F)F,25.01,0.2,-90.24
Cc1ncc(CO)c(N)n1,-2.19,-0.12,-45.32
CC(=N)Nc1cc(C(=O)Nc2cc(C(=O)Nc3cc(C(=O)NCCN4CCOCC4)n(C)c3)n(C)c2)n(C)c1.O=C(O)C(F)(F)F.O=C(O)C(F)(F)F,13.68,2.29,-100.58
Cc1ncc(CNc2cccc(F)c2)c(N)n1,9.56,1.91,-50.34
COC(=O)c1ccc(C(=O)Nc2cc(C(=O)Nc3cc(C(=O)NCCC(=N)N)n(C)c3)n(C)c2)cc1.O=C(O)C(F)(F)F,7.16,5.42,-78.85
Cn1cc(NC(=O)c2cc(NC(=O)c3ccc(/C=C/c4cccc(F)c4)cc3)cn2C)cc1C(=O)NCCN1CCOCC1.O=C(O)C(F)(F)F,-2.66,24.2,
Cc1ncc(CNc2ccc(C(F)(F)F)cc2)c(N)n1,1.98,0.52,-31.34
Cc1ncc(Cn2cc(CCC(=O)O)nn2)c(N)n1.O=C(O)C(F)(F)F,-1.46,2.33,-50.97
Cn1cc(NC(=O)c2cc(NC(=O)c3sc(N)nc3C(F)(F)F)cn2C)cc1C(=O)NCCC(=N)N.O=C(O)C(F)(F)F,-8.6,5.72,-104.75
CC(C)CCc1sc(NC(=O)c2cc(NC(=O)c3cc(NC(=O)c4ccc(C(=O)O)cc4)cn3C)cn2C)nc1C(=O)NCCCN(C)C.O=C(O)C(F)(F)F,-0.94,8.07,-119.21
CC(C)c1sc(N)nc1C(=O)Nc1cc(C(=O)Nc2cc(C(=O)NCCN3CCOCC3)n(C)c2)n(C)c1.O=C(O)C(F)(F)F,-2.63,3.25,-112.04
Cc1ncc(Cn2cc(CO)nn2)c(N)n1,-6.43,1.92,-37.01
CCOC(=O)CCC(NC(=O)c1ccc(NCc2cn(Cc3cnc(C)nc3N)nn2)cc1)C(=O)OCC (centres undefined),-10.59,5.67,-67.67
Cc1ncc(CNc2ccccc2F)c(N)n1,12.81,1.65,-54.68
Cc1ccc(S(=O)(=O)NCCc2cn(Cc3cnc(C)nc3N)nn2)cc1,1.07,3.05,-48.53
CN(C)CCCNC(=O)c1cc(NC(=O)c2cc(NC(=O)c3cc(NC(=N)c4ccccc4)cn3C)cn2C)cn1C.O=C(O)C(F)(F)F.O=C(O)C(F)(F)F,1.31,0.01,-106.51

Compound,Inhibition (Klebsiella pneumoniae) [%],Inhibition (Candida albicans) [%],Inhibition (Cryptococcus neoformans) [%]
COC(=O)c1ccc(C(=O)Nc2cc(C(=O)Nc3cc(C(=O)NCCCN(C)C)n(C)c3)n(C)c2)cc1.O=C(O)C(F)(F)F,6.59,1.31,-107.28
Cc1ncc(Cn2cc(CCO)nn2)c(N)n1,-3.23,0.2,-50.84
CC(=O)Nc1cc(C(=O)Nc2cc(C(=O)Nc3cc(C(=O)NCCCN(C)C)n(CCC(C)C)c3)n(C)c2)n(C)c1.O=C(O)C(F)(F)F,-0.56,0.94,-102.49
COCCOC1CCN(C(=O)c2cc(NC(=O)c3cc(NC(=O)c4ccc(/C=C/c5cnc6ccccc6c5)cc4)cn3C)cn2C)CC1,10.84,3.83,112.33
COC(=O)CCC(=O)Nc1cc(C(=O)Nc2cc(C(=O)NCCCN(C)C)n(C)c2)n(C)c1.O=C(O)C(F)(F)F,-5.32,0.6,-50.28
COC(=O)c1ccc(C(=O)Nc2cc(C(=O)Nc3cc(C(=O)NCCN4CCOCC4)n(C)c3)n(C)c2)cc1.O=C(O)C(F)(F)F,8.44,7.27,-98.27
COCCOC1CCN(C(=O)c2cc(NC(=O)c3cc(NC(=O)c4ccc(/C=C/c5ccc(OC)cc5)cc4)cn3C)cn2C)CC1.O=S(=O)(O)O,1.91,3.1,97.19
CC(C)c1sc(N)nc1C(=O)Nc1cc(C(=O)NCCN2CCOCC2)n(C)c1.O=C(O)C(F)(F)F,8.18,3.26,-97.94
Cc1ncc(Cn2cc(CCCO)nn2)c(N)n1,-1.34,0.26,-29.76
COC(=O)CCC(=O)Nc1cc(C(=O)Nc2cc(C(=O)NCCC(=N)N)n(C)c2)n(C)c1.O=C(O)C(F)(F)F,5.44,2.68,-68.45
COc1cccc(C(=N)Nc2cc(C(=O)Nc3cc(C(=O)Nc4cc(C(=O)NCCCN5CCOCC5)n(C)c4)n(C)c3)n(C)c2)c1.O=C(O)C(F)(F)F.O=C(O)C(F)(F)F,14.25,1.73,-103.93
CN(C)CCCNC(=O)c1cc(NC(=O)c2cc(NC(=O)CCC(=O)O)cn2C)cn1C.O=C(O)C(F)(F)F,6.24,0.85,-54.8
COc1ccc(CC(=O)Nc2cc(C(=O)Nc3cc(C(=O)Nc4cn(CCCN(C)C)cn4)n(C)c3)n(C)c2)cc1.O=C(O)C(F)(F)F,2.03,1.27,-97.5
COc1cccc(C(=O)Nc2cc(C(=O)Nc3cc(C(=O)Nc4cn(CCCN(C)C)cn4)n(C)c3)n(C)c2)c1.O=C(O)C(F)(F)F,3.02,3.2,-93.96
COc1cccc(C(=N)Nc2cc(C(=O)Nc3cc(C(=O)NCCC(=N)N)n(C)c3)n(C)c2)c1.O=C(O)C(F)(F)F.O=C(O)C(F)(F)F,100.7,39.3,101.54
Cn1cc(NC(=O)c2cc(NC(=O)c3cc(NC(=O)c4ccc(Cl)cc4Cl)cn3C)cn2C)cc1C(=O)NCCN1CCOCC1.O=C(O)C(F)(F)F,11.99,9.71,9.62
CN(C)CCCNC(=O)c1cc(NC(=O)c2cc(NC(=O)c3cc(NC(=N)N)cn3C)cn2C)cn1C.O=C(O)C(F)(F)F.O=C(O)C(F)(F)F,7.81,2.03,-105.56
Cc1ncc(Cn2cc(CCCCO)nn2)c(N)n1,1.98,2.99,-60.21
COC(=O)CCC(=O)Nc1cc(C(=O)Nc2cc(C(=O)NCCN3CCOCC3)n(C)c2)n(C)c1.O=C(O)C(F)(F)F,8.45,1.41,-63.38
COc1ccc(/C=C(/C(=O)Nc2cc(C(=O)Nc3cc(C(=O)NCCCN(C)C)n(C)c3)n(C)c2)c2ccc(OC)cc2)cc1.O=C(O)C(F)(F)F,4.2,1.83,-5.3
CCOC(=O)c1cc(NC(=O)c2cc(NC(=O)c3nc(N)sc3C(C)C)cn2C)cn1C,11.43,4.33,-54.98
CC(C)CCc1sc(N)nc1C(=O)Nc1cc(C(=O)Nc2cc(C(=O)NCCN3CCOCC3)n(C)c2)n(C)c1.O=C(O)C(F)(F)F,5.14,4.42,-77.2
COc1cccc(C(=N)Nc2cc(C(=O)Nc3cc(C(=O)Nc4cc(C(=O)NCCCN(C)C)n(C)c4)n(C)c3)n(C)c2)c1.O=C(O)C(F)(F)F.O=C(O)C(F)(F)F,5.64,0.48,-103.02
Cc1ncc(CNc2ccc(F)cc2)c(N)n1,12.64,4.55,-57.63
CC(C)CCc1sc(NC(=O)c2cc(NC(=O)c3ccc(/C=C/c4cc5ccccc5nc4Cl)cc3)cn2C)nc1C(=O)NCCN1CCOCC1.O=C(O)C(F)(F)F,-4.36,2.62,-70.82
